TDP1 inh: blocks human tyrosyl-DNA phosphodiesterase 1; 350,000 tested, 0.28% active; Potency, µM (top dose mostly 130 µM), inactives show at the highest dose activity change, negative = inhibition, hits mostly inhibitors; recombinant TDP1, AlphaScreen DNA substrate cleavage; AID 485290; also: % is scaled to controls: 0 for no effect and ±100 for the full control effect; nearly all actives have a fitted effect of over 40% in size
Target sequence (Q9NUW8 whole entry, looked up): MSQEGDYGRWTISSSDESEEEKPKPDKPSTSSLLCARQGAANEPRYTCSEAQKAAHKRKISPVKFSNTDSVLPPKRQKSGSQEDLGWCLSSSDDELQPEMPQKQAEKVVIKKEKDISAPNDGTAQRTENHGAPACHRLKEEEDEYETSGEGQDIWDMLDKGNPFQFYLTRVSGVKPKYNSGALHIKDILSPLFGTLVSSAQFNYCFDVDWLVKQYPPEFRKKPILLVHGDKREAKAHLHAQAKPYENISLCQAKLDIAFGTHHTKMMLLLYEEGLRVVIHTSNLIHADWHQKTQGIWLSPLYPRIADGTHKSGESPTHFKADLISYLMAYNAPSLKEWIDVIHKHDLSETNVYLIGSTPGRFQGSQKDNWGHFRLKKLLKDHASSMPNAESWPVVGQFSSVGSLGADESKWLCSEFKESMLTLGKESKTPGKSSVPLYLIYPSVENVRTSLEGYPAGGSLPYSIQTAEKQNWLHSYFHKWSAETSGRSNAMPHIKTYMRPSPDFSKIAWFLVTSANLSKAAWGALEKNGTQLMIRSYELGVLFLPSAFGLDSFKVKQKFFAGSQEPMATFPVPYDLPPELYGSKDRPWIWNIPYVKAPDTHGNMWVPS
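Here, a 5' biotin and 3' phosphotyrosine-FITC DNA oligonucleotide reports Tdp1 activity: intact substrate bridges AlphaScreen beads, while cleavage leaves a 3' phosphate and drops signal. All incubations at room temperature.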
TDP1 cell CPT: DT40-hTDP1 cell growth loss with CPT; chicken DT40 Tdp1-/-;hTDP1 cells + 20 nM CPT, ATP luminescence, 48 h; Potency, µM (doses to about 46.2 µM), for the others: top-dose activity change, negative = growth inhibition, usual class: inhibitors; 420,000 tested, 12% active; AID 686979; also: % is scaled to controls: 0 for no effect and ±100 for the full control effect; nearly all actives have a fitted effect of over 55% in size
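Chicken DT40 Tdp1-/- cells complemented with human TDP1, 400 cells/well, exposed to compounds plus 20 nM camptothecin for at least 48 h at 37 C; viability read as ATP content by CellTiter-Glo luminescence.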
TDP1 cell noCPT: qHTS for Inhibitors of human tyrosyl-DNA phosphodiesterase 1 (TDP1): qHTS in cells in absence of CPT; 420,000 tested, 15% active; Potency, µM (series often up to 46.2 µM), for inactives: top-dose activity change, negative = growth inhibition, usual class: inhibitors; DT40 Tdp1-/- hTDP1 cells, no CPT, ATP luminescence, 48 h; also: % is scaled to controls: 0 for no effect and ±100 for the full control effect; nearly all actives have a fitted effect of over 55% in size
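Chicken DT40 Tdp1-/- cells complemented with human TDP1, screened without camptothecin (DMSO vehicle only), 400 cells/well. Compounds pin-transferred, cells incubated at 37 °C for at least 48 hr. Growth read as ATP-dependent luminescence (CellTiter-Glo, 30 min at RT).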
ClpP mod: qHTS Assay for Activators of ClpP. purified B. subtilis ClpP, FRET peptide cleavage, 20 min. Potency, µM (highest dose often 57.5 µM), for the others: at the top dose activity change, negative = active. ATP-dependent Clp protease proteolytic subunit (Bacillus subtilis (strain 168)), P80244. 340,000 tested, 1.9% active; active = well fitted falling curve with a large enough effect; inconclusive = small, poorly fitted or top-dose-only effect; inactive = no such curve, though single readings can be large or run the other way; also: the source files actives as falling curves though it sought activators and does not explain the sign; nearly all actives have a fitted effect of over 65% in size
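FRET quenching reversal measured ClpP activation: 10 microg/mL B. subtilis ClpP at pH 8 with the FRET-FV decapeptide, read at 430 nm after 320 nm excitation. The 20-min minus 0-min signal was scaled between DMSO/no-enzyme wells and ADEP (5.8 microM final).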
* hit, by the source's call; ? = inconclusive; . = no result given; [ ] = dose if it differs, or a comment. A selection: hits, their analogues and other compounds. The true share with any hit is near 17%. Unless noted, calls follow the shape of the dose curve; as a rule, active = well fitted curve in the direction sought with a large enough effect; inconclusive = small, poorly fitted or top-dose-only effect, or another doubt; inactive = no such curve, though single readings can be large; an effect the other way counts as inactive or inconclusive. Potency is read from the fitted curve at half-maximal effect.

SMILES | TDP1 inh | TDP1 cell CPT | TDP1 cell noCPT | ClpP mod
O=C(CSc1ccccc1C(=O)O)NCc1ccccc1 | 0.0% | 14.1% | -9.1% | -25.0%
COCc1cccc(-c2csc(C(O)c3ccccc3)n2)c1 (centres undefined) | . | ? | ? | -1.2%
COc1cc(OC)cc(C(=O)N2c3ccc(F)cc3CCC2C)c1 (centres undefined) | 3.1% | 10.3µM* | 11.6µM* | 0.2%
Nc1nc(=S)c2ncn(C3CCCC3)c2[nH]1 | -2.9% | 5.0% | 1.5% | .
CCCCC(=O)N1CCc2cc(OC)c(OC)cc2C1COc1ccc(C(=O)OCC)cc1 (centres undefined) | 7.8% | ? | 18.4µM* | 0.5%
Cc1c(C(=O)NCc2cccc(Br)c2)oc2ccc3c(c12)C(=O)CC(C)(C)O3 | 1.0% | ? | 14.6µM* | -11.2%
Cc1ccc(NC(=O)CSc2ccc(C(N)=O)cc2[N+](=O)[O-])cc1 | 1.8% | ? | ? | -1.2%
COc1cccc(C(O)c2nc(-c3ccc(F)c(Cl)c3)cs2)c1 (centres undefined) | . | 16.4µM* | ? | -2.2%
Clc1ccc(-c2nnc(-c3ccco3)nc2N2CCCCC2)cc1 | 6.7% | 20.6µM* | 20.6µM* | 1.6%
C[C@@H]1C(c2cccc(Cl)c2)=NN(c2ccccc2)[C@H]1C(=O)N1CCOC1=O | -3.0%[56.1 µM] | ? | ? | 4.6%
CCc1nc2ccc(C(=O)N3CCN(C(=O)c4ccco4)CC3)cn2c1N(C)Cc1nccn1C | . | 6.5% | 0.5% | -2.1%
COc1ccc(-n2nc(C)c3c(C(F)(F)F)cc(-c4cccnc4)nc32)cc1 | 2.3% | -18.1% | -23.3% | 0.0%
N#C/C(=C\c1cc(Cl)ccc1O)C(=O)NC1CCCCC1 | 2.0% | ? | ? | -1.9%
Cc1ccnc(NC(=O)CCC(=O)N(CC(=O)NCCc2ccccc2)c2ccccc2F)c1 | . | -3.8% | -4.6% | .
CCc1nnc(NC(=O)C2CC(=O)N(C3CCCCC3)C2)s1 (centres undefined) | 22.4µM* | 2.9% | 0.5% | -1.1%
COc1ccc(-c2cc(OC(=O)c3cccc(Cl)c3)c3c(C)oc(C)c3c(=O)c2)cc1 | 7.4% | 25.9µM* | ? | -1.7%
O=C(NCCCO)C(=O)NCC(c1ccc2c(c1)OCO2)N1CCOCC1 (centres undefined) | -1.1% | -6.0% | -1.4% | -2.1%
Cc1ccc(CN(Cc2ccco2)C(=O)c2ccc(OCC(C)C)cc2)cc1 | -1.2% | ? | 16.4µM* | 0.7%
Oc1ccc(Br)cc1C1C=C(c2ccc3c(c2)OCO3)NC(c2c(F)cccc2Cl)N1 (centres undefined) | 3.9% | . | . | .
CCOc1ccccc1Nc1cc2n(c(=O)n1)CCc1cc(OC)c(OC)cc1-2 | . | ? | 14.6µM* | .
O=C(Cc1ccccc1)Nc1c(C(=O)Nc2ccccc2F)oc2ccccc12 | 3.8% | ? | ? | -2.9%
COc1ccc(NC(=O)Nc2nnc(N3CCCCC3C)s2)cc1OC (centres undefined) | 5.3% | 4.9% | -20.3% | -0.5%
O=C(NCCc1ccc(Cl)cc1)c1cnccn1 | . | 1.4% | 14.0% | -0.2%
CCOC(=O)N1CCN(Cc2nc3cc([N+](=O)[O-])ccc3n2C(C)C)CC1 | -1.6% | 20.6µM* | ? | -0.7%
CCc1nc2ccc(C(=O)Nc3cc(-c4ccccc4)ccc3OC)cn2c1N(C)CCC(C)C | . | 18.4µM* | 20.6µM* | -5.0%
SMILES | TDP1 inh | TDP1 cell CPT | TDP1 cell noCPT | ClpP mod
C[C@H]1CN=C(Nc2ccccc2)N1CC1CCCCCC1 | . | 18.4µM* | 13µM* | -0.4%
COC(=O)[C@]12CCCCC=C1N(Cc1ccc3c(c1)OCO3)C(=O)[C@H](CC(=O)NCc1cccc3ccccc13)C2 | . | ? | ? | -10.0%
Cc1nn(-c2cc(C)c3ccccc3n2)c2c1CCC2 | 5.6% | ? | 23.1µM* | -2.1%
CCOc1ccc(C(=O)NCC(c2cccs2)S(=O)(=O)c2ccccc2)cc1 (centres undefined) | 5.2% | 29.1µM* | ? | -1.1%
O=C(CSc1nc(=O)[nH]c2c1CCC2)Nc1cc(C(F)(F)F)ccc1Cl | 2.6% | ? | ? | -5.3%
CSc1cccc(Nc2cc(C(=O)NCCCN(Cc3ccccc3)C(C)C)c3ccccc3n2)c1 | 3.8% | 5.8µM* | 4.61µM* | 35.5µM*
CCSc1nc(-c2ccccc2F)nc2c1Cc1c(CO)cnc(C)c1O2 | 5.1% | -14.1% | -24.8% | -0.8%
CNC(=O)c1c(NC(=O)c2ccc(S(=O)(=O)N3CCCCC3C)cc2)sc2c1CCC2 (centres undefined) | -5.5% | 13µM* | 14.6µM* | -2.2%
CSCCC(c1nnnn1C1CCCC1)N1CCN(C/C=C/c2ccccc2)CC1 (centres undefined) | . | ? | ? | -0.6%
CCOc1cc(Br)cc(/C=N/NC(=O)c2cccnc2)c1O | . | 0.461µM* | 0.366µM* | .
O=C(NCc1ccccc1)c1ccc(S(=O)(=O)N2CCCCCC2)cc1 | . | ? | ? | 3.4%
Cc1ccc(C)c(N2CCN(c3nc4ccccc4c4nc(CCn5nc(C)cc5C)nn34)CC2)c1 | -2.9% | -23.5% | -1.0% | -1.5%
CC1=NN(C(=O)c2ccccc2Cl)C(O)(c2ccccc2)C1 (centres undefined) | 2.2% | -6.7% | 4.0% | .
Fc1cccc(Cc2c(-c3ccccc3)nc3ccc(Br)cn23)c1 | . | ? | ? | -5.9%
CC(NC(=O)c1ccccc1[N+](=O)[O-])C1CC2CCC1C2 (centres undefined) | . | -0.1% | -4.5% | 25.1µM*
CC(=O)N(CC1CCCO1)c1nnc(-c2ccccn2)s1 (centres undefined) | 1.9% | 1.6% | 5.7% | 15.8µM*
COc1cccc(CNc2nc3cc(-c4ccc(C)cc4)sc3c(=O)n2C)c1OC | . | 16.4µM* | 18.4µM* | ?
O=C(c1ccco1)N1CCN(C2CN(C3CCCCC3)S(=O)(=O)C2)CC1 (centres undefined) | . | -8.1% | -10.9% | 0.4%
COc1ccc(C(CNC(=O)C(C)Oc2ccc(Br)cc2)N2CCCCC2)cc1 (centres undefined) | 1.3% | 18.4µM* | 20.6µM* | 0.7%
CCCCCCN(C(=O)CCCN1C(=O)NC(c2ccc(-c3ccccc3)cc2)C(C(=O)OCc2ccccc2)=C1C)C(C)C(=O)NCCCC (centres undefined) | 1.4%[56.1 µM] | ? | 16.4µM* | -5.3%
CCOC(=O)c1nn(-c2ccccc2)c(C#N)c1NC(=O)c1nn(CC)cc1Br | 4.1% | 14.6µM* | 18.4µM* | ?
Cn1cc(/C=C/c2cc[n+](C)cc2)c2cc(F)ccc21 | . | 0.517µM* | 0.581µM* | 0.9%
CCOC(=O)c1nnn(-c2ccc([N+](=O)[O-])cc2[N+](=O)[O-])c1C | -3.8% | 11.6µM* | 11.6µM* | 0.8%
CC(C)N1C/C(=C/c2ccsc2)C(=O)/C(=C/c2ccsc2)C1 | 5.4% | 2.91µM* | 5.8µM* | .
COc1ccc(C2Nc3ccccc3C(=O)N2Cc2ccccc2Cl)cc1COc1ccc(NC(C)=O)cc1 (centres undefined) | 1.3% | . | . | .
CC(OC(=O)Cc1c[nH]c2ccccc12)C(=O)Nc1ccccc1F (centres undefined) | -0.8% | -1.5% | -4.2% | -2.8%
O=S(=O)(Nc1nc2ccccc2nc1Nc1cccc(S(=O)(=O)N2CCCCC2)c1)c1ccccc1 | 5.5% | 6.51µM* | 5.8µM* | 25.1µM*
CC1Cc2ccccc2N1C(=O)CSc1nnc(-c2cccc(Cl)c2)o1 (centres undefined) | -0.5% | 14.6µM* | ? | -2.1%
COc1cc(-c2nnc(SCC(=O)Oc3ccccc3Cl)o2)cc(OC)c1OC | 5.7% | -4.1% | -3.6% | 0.2%
